# According to PubChem BioAssay (NCATS):
# Values joined by “and” are separate entries in the source; they are usually repeats but may differ in a detail not shown here. Identical values can stand only once. Inconclusive results are not listed. Where a call stands in place of a potency, no number is given. Where a structure was tested more than once in an assay, its records may differ in their call. Active and inactive are the calls of the source. Calls come from the whole dose curve; as a rule, active = well fitted activation curve with a large enough effect in the signal ratio; inconclusive = small, poorly fitted or top-dose-only effect, or effect the other way, or a change in a side signal; inactive = flat fitted curve, though single readings scatter; the % refers to the signal ratio.
# Experiment: qHTS assay to identify small molecules that stimulate interleukin-8 (IL-8) secretion (AID 651758)
# Conditions: HTRF ratio (665/615); series mostly up to 92.2 µM
# Description: National Center for Advancing Translational Sciences [NCATS]
# NIH Chemical Genomics Center [NCGC]
# National Institutes of Environmental Health Sciences [NIEHS]
# National Toxicology Program [NTP]
# Interleukin-8 is a 8 kDa chemokine produced by macrophages and other cells like epithelial cells that is often associated with inflammation. Interleukin-8 secretion is a key parameter in localized inflammation. There is a growing concern for some of environmental chemicals which may contribute the increasing the incidence of inflammation. A homogeneous IL-8 assay using Time Resolved fluorescence (HTRF) technology based on Time Resolved Fluorescent Resonance Energy Transfer (TR-FRET) allows to measure IL-8 secreted from the cells in a 1536-well plate format.
# THP-1 cells were dispensed at 2000 cells/5ul/well in 1536-well white solid plates. After addition of 23 nl of compound, positive controls and DMSO only, the assay plates were incubated at 37 C for 16 hrs, followed by addition of 5 uL of mixture of cryptate labeled and XL665 labeled anti-IL-8 antibodies. After the assay plates were incubated at room temperature for 1-3 hrs, the plates were measured by an EnVision plate reader.
# Potency is the fitted concentration of half-maximal effect.
row,SMILES,Potency
1,C=CCN=C=S,inactive
2,COc1ccc2c(c1OC)C(=O)OC2C1c2cc3c(cc2CCN1C)OCO3 (stereo not given),inactive
3,O=C(O)C(Cl)(Cl)Cl,inactive
4,CC(C)(C)c1cc(O)ccc1O,inactive and 66.8 µM (active)
5,CC(C)CCON=O,inactive
6,S=C=S,inactive
7,[O]=[Cr](=[O])([OH])[O][Cr](=[O])(=[O])[OH],inactive
8,ClCC1CO1 (stereo not given),inactive
9,CCOC(=O)c1ccccc1C(=O)OCC,inactive
10,ClC(Cl)(Cl)Cl,inactive
